Experimental data: the supplement of paper PMC10515830
Counter-ions that a name gives are not always drawn.

Key:
Conditions in all cases: 10 µM; exposure time 6 h
[1] = tested on: Danio rerio larvae (5 dpf); assay: difference in excitability vs DMSO (percentage points); higher = more excitable than DMSO
Procedure, shortened: (§1)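 Wild-type 5 dpf zebrafish larvae in 96-well plates were given 100 µL egg water containing library compound at 10 µM final for 6 h. After 3 h of exposure, plates at 28.5 ℃ were photographed every 6 s during a 3-h programme of moving lines and 100 ms, 400Hz tones. Z-LaP Tracker (a DeepLabCut model) quantified each behaviour, averaged over 48 larvae per compound. Values are the compound mean minus the DMSO-vehicle control, in percentage points.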

[2] = tested on: Danio rerio larvae (5 dpf); assay: difference in startle response vs DMSO (percentage points); higher = stronger startle than DMSO
Procedure, shortened: as §1

[3] = tested on: Danio rerio larvae (5 dpf); assay: difference in activity during first hour vs DMSO (percentage points); higher = more activity than DMSO
Procedure, shortened: as §1

[4] = tested on: Danio rerio larvae (5 dpf); assay: difference in habituation to acoustic stimuli vs DMSO (percentage points); higher = more habituation than DMSO
Procedure, shortened: as §1

[5] = tested on: Danio rerio larvae (5 dpf); assay: difference in combined optomotor response to red, green and blue moving lines vs DMSO (percentage points); higher = stronger optomotor response than DMSO
Procedure, shortened: as §1

| SMILES | difference in excitability [1] | difference in startle response [2] | difference in activity during first hour [3] | difference in habituation to acoustic stimuli [4] | difference [5] |
| --- | --- | --- | --- | --- | --- |
| CCOC(=O)c1ccc(C#Cc2ccc3c(c2)C(C)(C)CCS3)nc1 [Tazarotene] | 13.2 | -9.42 | 54.2 | -9.47 | -15.1 |
| CC[N+](C)(C)c1cccc(O)c1 [Edrophonium (chloride)] | -0.775 | -0.613 | 5.67 | 7.33 | 3.51 |
| CN(C)C(=N)NC(=N)N [Metformin (hydrochloride)] | -3.21 | 1.77 | -3.05 | -5.21 | -1.97 |
| CCOc1nc2cccc(C(=O)OCc3oc(=O)oc3C)c2n1Cc1ccc(-c2ccccc2-c2noc(=O)[nH]2)cc1 [Azilsartan Medoxomil] | 6.47 | -1.67 | -8.07 | 5.02 | -2.25 |
| Cc1ccc(C)c(OCCCC(C)(C)C(=O)O)c1 [Gemfibrozil] | 14.3 | -10.7 | -1.6 | -4.26 | 4.28 |
| CN1CCC(=C2c3ccccc3C=Cc3ccccc32)CC1 [Cyproheptadine (hydrochloride hydrate)] | 6.61 | -4.47 | -3.08 | -11.2 | -16.4 |
| OCCOc1ccc(/C(=C(/CCCl)c2ccccc2)c2ccccc2)cc1 [Ospemifene] | 6.62 | -3.99 | -12.6 | -8.31 | -16.5 |
| CO[C@H]1O[C@@H]2O[C@@]3(C)CC[C@H]4[C@H](C)CC[C@@H]([C@H]1C)[C@@]24OO3 [Artemether] | 17.2 | 3.03 | -1.53 | 3.23 | 7.61 |
| CC(C)Nc1cccnc1N1CCN(C(=O)c2cc3cc(NS(C)(=O)=O)ccc3[nH]2)CC1 [Delavirdine (mesylate)] | -2.46 | -1.52 | -9.21 | 7.6 | -2.16 |
| Nc1nc2ccc(OC(F)(F)F)cc2s1 [Riluzole (hydrochloride)] | 12.7 | -2.33 | 7.76 | 3.2 | 11.9 |
| NCCCC(O)(P(=O)(O)O)P(=O)(O)O [Alendronate (sodium hydrate)] | -4.92 | 0.325 | -3.96 | -4.98 | 5.9 |
| COc1ccccc1OCC(O)CO (stereo not given) [Guaifenesin] | 1.91 | -2.97 | 10.9 | 3.83 | 6.79 |
| CC(=O)[C@H]1CC[C@H]2[C@@H]3CCC4=CC(=O)CC[C@]4(C)[C@H]3CC[C@]12C [Progesterone] | 3.92 | -7.45 | -21.2 | -12.3 | -17.3 |
| CN(C)CCOc1ccc(/C(=C(/CCCl)c2ccccc2)c2ccccc2)cc1 [Toremifene (citrate)] | 4.69 | -6.57 | 9.64 | -7.15 | -13.3 |
| O=C(NCC1CCCCN1)c1cc(OCC(F)(F)F)ccc1OCC(F)(F)F (stereo not given) [Flecainide (acetate)] | 6.44 | -12.4 | -19.1 | -11 | -18.8 |
| Nc1nc(NC2CC2)c2ncn([C@H]3C=C[C@@H](CO)C3)c2n1 [Abacavir (sulfate)] | -1.01 | -0.154 | 7.36 | -0.118 | 5.64 |
| C[C@](N)(Cc1ccc(O)cc1)C(=O)O [Metyrosine] | 0.523 | 8.55 | -8.67 | 12.3 | -4.59 |
| CCc1cc2c(cc1CC)CC(NC[C@H](O)c1ccc(O)c3[nH]c(=O)ccc13)C2 [Indacaterol] | -0.786 | 4.28 | -1.22 | 3.2 | -2.46 |
| CN(C)CCOC(c1ccc(Cl)cc1)c1ccccn1 (stereo not given) [Carbinoxamine (maleate)] | 8.33 | 3.19 | -11.6 | 5.36 | -7.17 |
| CC(C)(C)c1cc(C(C)(C)C)c(NC(=O)c2c[nH]c3ccccc3c2=O)cc1O [Ivacaftor] | 2 | -4.58 | -10 | -2.59 | 5.49 |
| C#Cc1cccc(Nc2ncnc3cc(OCCOC)c(OCCOC)cc23)c1 [Erlotinib] | 4.3 | -6.74 | -6.91 | -0.321 | -4.8 |
| CCCCCOc1ccc(-c2cc(-c3ccc(C(=O)N[C@H]4C[C@@H](O)[C@@H](O)NC(=O)[C@@H]5[C@@H](O)[C@@H](C)CN5C(=O)[C@H]([C@H](O)CC(N)=O)NC(=O)[C@H]([C@H](O)[C@@H](O)c5ccc(O)c(OS(=O)(=O)O)c5)NC(=O)[C@@H]5C[C@@H](O)CN5C(=O)[C@H]([C@@H](C)O)NC4=O)cc3)no2)cc1 [Micafungin (sodium salt)] | -4.69 | -8.33 | 19.8 | -1.44 | -1.06 |
| OC(Cn1cncn1)(Cn1cncn1)c1ccc(F)cc1F [Fluconazole] | -1.01 | -5.1 | -3.04 | -5.58 | 3.09 |
| CC(CCc1ccc(O)cc1)NCCc1ccc(O)c(O)c1 (stereo not given) [Dobutamine (hydrochloride)] | 10.9 | 6.81 | -2.65 | 12 | 13.9 |

| SMILES | difference in excitability [1] | difference in startle response [2] | difference in activity during first hour [3] | difference in habituation to acoustic stimuli [4] | difference [5] |
| --- | --- | --- | --- | --- | --- |
| CC(=O)O[C@@]12CO[C@@H]1C[C@H](O)[C@@]1(C)C(=O)[C@H](O)C3=C(C)[C@@H](OC(=O)[C@H](O)[C@@H](NC(=O)OC(C)(C)C)c4ccccc4)C[C@@](O)([C@@H](OC(=O)c4ccccc4)[C@H]21)C3(C)C [Docetaxel (hydrate)] | 4.98 | -2.23 | -2.75 | -0.117 | -1.11 |
| Nc1cc(Cl)c(N=C2NCCN2)c(Cl)c1 [Apraclonidine (hydrochloride)] | 8.82 | 7.97 | -13.7 | -0.961 | -2.54 |
| C=C(c1ccc(C(=O)O)cc1)c1cc2c(cc1C)C(C)(C)CCC2(C)C [Bexarotene] | 7.21 | 1.4 | -13.5 | -4.93 | -11 |
| Cc1ncc(CO)c(CO)c1O [Pyridoxine] | -7.67 | 5.43 | 7.49 | 4.31 | 4.65 |
| CCCc1nc(C)c2c(=O)nc(-c3cc(S(=O)(=O)N4CCN(CC)CC4)ccc3OCC)[nH]n12 [Vardenafil (hydrochloride hydrate)] | 4.29 | 1.36 | 0.203 | 5.85 | 12.9 |
| CCNC(=O)CCC/C=C\C[C@@H]1[C@@H](/C=C/[C@@H](O)CCc2ccccc2)[C@H](O)C[C@@H]1O [17-phenyl trinor Prostaglandin F2α ethyl amide] | 12.5 | -5.26 | 14.8 | -0.264 | 7.13 |
| CN(C)CCC=C1c2ccccc2C=Cc2ccccc21 [Cyclobenzaprine (hydrochloride)] | 17.5 | -6.94 | 6.26 | -8.81 | 14.9 |
| NC1=NCC2c3ccccc3Cc3ccccc3N12 (stereo not given) [Epinastine (hydrochloride)] | 13 | -2.41 | 14.1 | 4.49 | 7.56 |
| CO/N=C(\C(=O)N[C@@H]1C(=O)N2C(C(=O)[O-])=C(C[N+]3(C)CCCC3)CS[C@H]12)c1csc(N)n1 [Cefepime (hydrochloride hydrate)] | 1.19 | -0.767 | 1.35 | 1.3 | -1.46 |
| CNC(=O)c1ccc(N2C(=S)N(c3ccc(C#N)c(C(F)(F)F)c3)C(=O)C2(C)C)cc1F | 13.3 | 4.28 | -11 | -1.47 | -0.198 |
| O=c1[nH]c2ccccc2n1CCN1CCN(c2cccc(C(F)(F)F)c2)CC1 [Flibanserin] | 17.7 | 11.6 | 9.81 | -4.3 | -0.569 |
| C[C@]12C=CC(=O)N[C@@H]1CC[C@@H]1[C@@H]2CC[C@]2(C)[C@@H](C(=O)Nc3cc(C(F)(F)F)ccc3C(F)(F)F)CC[C@@H]12 [Dutasteride] | 18.8 | -0.713 | 22.4 | -8.39 | -3.79 |
| CN1CCN(C2=Nc3cc(Cl)ccc3Nc3ccccc32)CC1 [Clozapine] | 9.35 | -11.3 | 37.7 | -6.72 | 5.08 |
| C=C1/C(=C\C=C2/CCC[C@]3(C)[C@@H]([C@H](C)/C=C/[C@@H](O)C4CC4)CC[C@@H]23)C[C@@H](O)C[C@@H]1O [Calcipotriol (hydrate)] | 15.4 | -5.26 | 0.435 | -0.975 | 5.42 |
| CC(C)[N+](C)(CCOC(=O)C1c2ccccc2Oc2ccccc21)C(C)C [Propantheline (bromide)] | 4.4 | 5.21 | 4.15 | 4.81 | 5.08 |
| Cc1cn(-c2cc(NC(=O)c3ccc(C)c(Nc4nccc(-c5cccnc5)n4)c3)cc(C(F)(F)F)c2)cn1 [Nilotinib] | 28.8 | -3.62 | -6.05 | -1.02 | -2.49 |
| NCc1ccc(S(N)(=O)=O)cc1 [Mafenide] | 3.79 | 7.01 | 4.01 | 0.954 | 0.998 |
| O=C1[C@@H]2[C@H]3CC[C@H](C3)[C@@H]2C(=O)N1C[C@@H]1CCCC[C@H]1CN1CCN(c2nsc3ccccc23)CC1 [Lurasidone] | -9.91 | 6.61 | -1.19 | -11.8 | -17 |
| CCC(=O)NC[C@@H]1C[C@H]1c1cccc2c1CCO2 [Tasimelteon] | 25 | 6.9 | -17.9 | -3.17 | 11.5 |
| CCCCCCCCCCC[C@@H](C[C@@H]1OC(=O)[C@H]1CCCCCC)OC(=O)[C@H](CC(C)C)NC=O [Orlistat] | 0.283 | 0.288 | 10.8 | 3.74 | 2.67 |
| COCCCOc1ccnc(C[S+]([O-])c2nc3ccccc3[nH]2)c1C (stereo not given) [Rabeprazole (sodium salt)] | 2.22 | -0.57 | 7.69 | -4.65 | 15.4 |
| CC1(C)S[C@@H]2[C@H](NC(=O)[C@H](N)c3ccccc3)C(=O)N2[C@H]1C(=O)O [Ampicillin (sodium salt)] | 2.42 | 0.739 | -2.5 | -4.92 | -2.47 |
| CC(C)CN(C[C@@H](O)[C@H](Cc1ccccc1)NC(=O)O[C@H]1CO[C@H]2OCC[C@H]21)S(=O)(=O)c1ccc(N)cc1 [Darunavir] | -1.86 | 0.437 | 0.73 | 2.66 | 5.61 |
